{
  "source": "PubChem BioAssay (NCI)",
  "note": "About 83,000 compounds went through this panel and 20% of them were active in at least one assay; those are over-represented in the sample as a whole.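 How to read the values: 0–100, growth inhibition (40 = 60% inhibited); 0, no net growth; -100 to 0, cell death (-40 = 40% of starting cells died; -100 = all dead).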 Unmarked numbers belong to inactive results. The source made the active and inactive calls. The calls were made as follows: active = growth percent below 10; inactive = the rest.",
  "data": [
    {"tested_on": "A498 renal", "test": "NCI-60 one-dose screen, 48 h (100 = growth as untreated, 0 = no growth, -100 = all killed)", "settings": "10 µM unless noted", "values": [
      {"compound": "C=C1C(=O)O[C@H]2[C@H]1CC/C(COC(=O)NCCc1cccc(OC)c1)=C\\CC[C@@]1(C)O[C@@H]21", "growth": "82.4%"},
      {"compound": "COc1ccccc1OCC(=O)Nc1sc2c(c1C(N)=O)CCC2", "growth": "67.1%"},
      {"compound": "CCc1c(C(=O)Nc2ccc3ccccc3c2)[nH]c(C)c1C(C)=O", "growth": "80.2%"},
      {"compound": "CCC(=O)Oc1ccc2c(c1)CC[C@@H]1[C@@H]2CC[C@]2(C)C[C@H](OC(=O)CC)C[C@@H]12", "growth": "7.94% (active)"},
      {"compound": "COC(=O)CCCCN=Cc1c(O)c(O)c(C(C)C)c2cc(C)c(-c3c(C)cc4c(C(C)C)c(O)c(O)c(C=NCCCCC(=O)OC)c4c3O)c(O)c12", "growth": "12.2%"},
      {"compound": "COc1ccc2c(c1)C(C)Cc1c(N(C)C)ncnc1N2C", "note": "(stereo not drawn)", "growth": "2.02% (active)"},
      {"compound": "Cc1ccc(S(=O)(=O)OCC(=O)Nc2ccc(C(=O)O)c(O)c2)cc1", "growth": "99.3%"},
      {"compound": "O=C(O)c1ccc(-n2cc(CNc3ccc(C(F)(F)F)cc3)c(-c3ccccc3)n2)cc1", "growth": "87.6%"},
      {"compound": "Cc1cc(C(=O)CSc2nc3ccccc3c(=O)[nH]2)c(C)n1C", "growth": "74.6%"},
      {"compound": "CC/C=C\\C[C@H](O)C/C=C1/C(=O)C(Cl)=C[C@@H]1C/C=C\\CCCC(=O)OC", "growth": "1.86% (active)"},
      {"compound": "CCSc1nnc(Nc2ccc(C(C)C)cc2)s1", "growth": "111%"},
      {"compound": "Cc1ccc2nc(-c3c(N)n[nH]c3CCCO)[nH]c(=O)c2c1", "growth": "100%"},
      {"compound": "COc1cc(C(=O)N2CCN(C(=O)c3ccco3)CC2)c(N)cc1OCc1ccccc1", "growth": "105%"},
      {"compound": "O=C(Nc1cccc(Cl)c1)c1cc([N+](=O)[O-])ccc1O", "growth": "8.44% (active)"},
      {"compound": "O=C(CNC(=O)c1cccc2ccccc12)Nc1ccccc1Oc1ccccc1", "growth": "-14.9% (active)"},
      {"compound": "Nc1cccc2c1CN(C1CCC(=O)NC1=O)C2=O", "note": "(stereo not drawn)", "growth": "84.8%"},
      {"compound": "Nc1ccc(S(=O)(=O)c2ccc(Cl)cc2)cc1", "growth": "108%"},
      {"compound": "CNC(=O)c1cc(Oc2ccc3c(c2)sc2nc(-c4ccc(Cl)cc4)cn23)ccn1", "growth": "88.8%"},
      {"compound": "Cc1cc(C)c2c(=O)[nH]c(SCC(=O)Nc3cccc(S(=O)(=O)N(C)C)c3)nc2n1", "growth": "104%"},
      {"compound": "CSc1ccccc1C#C/C=C\\C#Cc1ccccc1N1CCCC1=O", "growth": "55.3%"},
      {"compound": "O=S(=O)(NCCCNc1cc(-c2cn(-c3ccccc3)nc2-c2cccc(O)c2)ccn1)c1ccc(Cl)cc1", "growth": "26.4%"},
      {"compound": "CC(=O)Oc1cccc(OC(C)=O)c1OC(C)=O", "growth": "87.3%"},
      {"compound": "C=C1C(=O)O[C@H]2[C@H]1CC/C(COC(=O)NCCc1ccc(Br)cc1)=C\\CC[C@@]1(C)O[C@@H]21", "growth": "79.1%"},
      {"compound": "O=S=Nc1ccc([N+](=O)[O-])cc1", "growth": "79.2%"},
      {"compound": "COc1ccc(N=C2NN=C(c3ccc(F)cc3)CS2)cc1OC", "growth": "86.1%"},
      {"compound": "NC(C(=O)O)C(O)c1ccc(OCc2ccccc2)c(OCc2ccccc2)c1", "note": "(stereo not drawn)", "growth": "85.3%"},
      {"compound": "CC/C=C\\C[C@H]1C/C=C2/C(=O)C(Cl)=C[C@@H]2C/C=C\\CCCC(=O)O1", "growth": "-68.3% (active)"},
      {"compound": "Cc1sc2nc(CSc3nnc(-c4ccco4)o3)[nH]c(=O)c2c1C", "growth": "110%"},
      {"compound": "O=S(=O)(NCCCNc1cc(-c2cn(-c3ccccc3)nc2-c2cccc(O)c2)ccn1)c1cccc2ccccc12", "growth": "43.6%"},
      {"compound": "CN(C)c1nc(N)c(N=O)c(N)n1", "growth": "76.1%"},
      {"compound": "O=C1NC(Cc2c[nH]c3ccccc23)C(=O)N1Cc1ccc(Cl)cc1", "note": "(stereo not drawn)", "growth": "78.9%"},
      {"compound": "COC(=O)c1ccc(C)cc1", "growth": "79.9%"},
      {"compound": "COC(=O)CCCCCN=Cc1c(O)c(O)c(C(C)C)c2cc(C)c(-c3c(C)cc4c(C(C)C)c(O)c(O)c(C=NCCCCCC(=O)OC)c4c3O)c(O)c12", "growth": "35.1%"},
      {"compound": "O=S(=O)(NCCCNc1nccc(-c2c(-c3ccc(F)c(O)c3)nc3sccn23)n1)c1ccc(Cl)cc1", "growth": "109%"},
      {"compound": "COc1ncc(-c2ccc3ncnc(Nc4cccc(Cl)c4)c3c2)cc1N(S(C)(=O)=O)S(C)(=O)=O", "growth": "49.6%"},
      {"compound": "CC(Br)C(O)c1cc2c(cc1Br)OCO2", "note": "(stereo not drawn)", "growth": "127%"},
      {"compound": "O=S(=O)(NCCCNc1cc(-c2cn(-c3ccccc3)nc2-c2cccc(O)c2)ccn1)c1ccc(Br)cc1", "growth": "25.2%"},
      {"compound": "COc1ccc2c(c1)NC(=O)CN2c1nc(C)nc2ccccc12", "growth": "-4.89% (active)"},
      {"compound": "NC(=O)c1c(NC(=O)c2ccc3c(c2)OCO3)sc2c1CCC(=O)C2", "growth": "-3.77% (active)"}
    ]},
    {"tested_on": "CCRF-CEM leukemia", "test": "NCI-60 one-dose screen, 48 h (100 = growth as untreated, 0 = no growth, -100 = all killed)", "settings": "10 µM unless noted", "values": [
      {"compound": "C=C1C(=O)O[C@H]2[C@H]1CC/C(COC(=O)NCCc1cccc(OC)c1)=C\\CC[C@@]1(C)O[C@@H]21", "growth": "4.38% (active)"},
      {"compound": "COc1ccccc1OCC(=O)Nc1sc2c(c1C(N)=O)CCC2", "growth": "24.3%"},
      {"compound": "CCc1c(C(=O)Nc2ccc3ccccc3c2)[nH]c(C)c1C(C)=O", "growth": "96.1%"},
      {"compound": "CCC(=O)Oc1ccc2c(c1)CC[C@@H]1[C@@H]2CC[C@]2(C)C[C@H](OC(=O)CC)C[C@@H]12", "growth": "74.6%"},
      {"compound": "COC(=O)CCCCN=Cc1c(O)c(O)c(C(C)C)c2cc(C)c(-c3c(C)cc4c(C(C)C)c(O)c(O)c(C=NCCCCC(=O)OC)c4c3O)c(O)c12", "growth": "18.4%"},
      {"compound": "COc1ccc2c(c1)C(C)Cc1c(N(C)C)ncnc1N2C", "note": "(stereo not drawn)", "growth": "18.6%"},
      {"compound": "Cc1ccc(S(=O)(=O)OCC(=O)Nc2ccc(C(=O)O)c(O)c2)cc1", "growth": "83.5%"},
      {"compound": "O=C(O)c1ccc(-n2cc(CNc3ccc(C(F)(F)F)cc3)c(-c3ccccc3)n2)cc1", "growth": "91.4%"},
      {"compound": "Cc1cc(C(=O)CSc2nc3ccccc3c(=O)[nH]2)c(C)n1C", "growth": "87.2%"},
      {"compound": "CC/C=C\\C[C@H](O)C/C=C1/C(=O)C(Cl)=C[C@@H]1C/C=C\\CCCC(=O)OC", "growth": "-3.78% (active)"},
      {"compound": "CCSc1nnc(Nc2ccc(C(C)C)cc2)s1", "growth": "70.6%"},
      {"compound": "Cc1ccc2nc(-c3c(N)n[nH]c3CCCO)[nH]c(=O)c2c1", "growth": "91.8%"},
      {"compound": "COc1cc(C(=O)N2CCN(C(=O)c3ccco3)CC2)c(N)cc1OCc1ccccc1", "growth": "86.4%"},
      {"compound": "O=C(Nc1cccc(Cl)c1)c1cc([N+](=O)[O-])ccc1O", "growth": "46.4%"},
      {"compound": "O=C(CNC(=O)c1cccc2ccccc12)Nc1ccccc1Oc1ccccc1", "growth": "18.3%"},
      {"compound": "Nc1cccc2c1CN(C1CCC(=O)NC1=O)C2=O", "note": "(stereo not drawn)", "growth": "98.7%"},
      {"compound": "Nc1ccc(S(=O)(=O)c2ccc(Cl)cc2)cc1", "growth": "111%"},
      {"compound": "CNC(=O)c1cc(Oc2ccc3c(c2)sc2nc(-c4ccc(Cl)cc4)cn23)ccn1", "growth": "93.6%"},
      {"compound": "Cc1cc(C)c2c(=O)[nH]c(SCC(=O)Nc3cccc(S(=O)(=O)N(C)C)c3)nc2n1", "growth": "89.1%"},
      {"compound": "CSc1ccccc1C#C/C=C\\C#Cc1ccccc1N1CCCC1=O", "growth": "23.6%"},
      {"compound": "O=S(=O)(NCCCNc1cc(-c2cn(-c3ccccc3)nc2-c2cccc(O)c2)ccn1)c1ccc(Cl)cc1", "growth": "11.6%"},
      {"compound": "CC(=O)Oc1cccc(OC(C)=O)c1OC(C)=O", "growth": "100%"},
      {"compound": "C=C1C(=O)O[C@H]2[C@H]1CC/C(COC(=O)NCCc1ccc(Br)cc1)=C\\CC[C@@]1(C)O[C@@H]21", "growth": "4% (active)"},
      {"compound": "O=S=Nc1ccc([N+](=O)[O-])cc1", "growth": "101%"},
      {"compound": "COc1ccc(N=C2NN=C(c3ccc(F)cc3)CS2)cc1OC", "growth": "81.8%"},
      {"compound": "NC(C(=O)O)C(O)c1ccc(OCc2ccccc2)c(OCc2ccccc2)c1", "note": "(stereo not drawn)", "growth": "94.6%"},
      {"compound": "CC/C=C\\C[C@H]1C/C=C2/C(=O)C(Cl)=C[C@@H]2C/C=C\\CCCC(=O)O1", "growth": "-19.1% (active)"},
      {"compound": "Cc1sc2nc(CSc3nnc(-c4ccco4)o3)[nH]c(=O)c2c1C", "growth": "64.3%"},
      {"compound": "O=S(=O)(NCCCNc1cc(-c2cn(-c3ccccc3)nc2-c2cccc(O)c2)ccn1)c1cccc2ccccc12", "growth": "26%"},
      {"compound": "CN(C)c1nc(N)c(N=O)c(N)n1", "growth": "112%"},
      {"compound": "O=C1NC(Cc2c[nH]c3ccccc23)C(=O)N1Cc1ccc(Cl)cc1", "note": "(stereo not drawn)", "growth": "70.1%"},
      {"compound": "COC(=O)c1ccc(C)cc1", "growth": "101%"},
      {"compound": "COC(=O)CCCCCN=Cc1c(O)c(O)c(C(C)C)c2cc(C)c(-c3c(C)cc4c(C(C)C)c(O)c(O)c(C=NCCCCCC(=O)OC)c4c3O)c(O)c12", "growth": "18.1%"},
      {"compound": "O=S(=O)(NCCCNc1nccc(-c2c(-c3ccc(F)c(O)c3)nc3sccn23)n1)c1ccc(Cl)cc1", "growth": "35.2%"},
      {"compound": "COc1ncc(-c2ccc3ncnc(Nc4cccc(Cl)c4)c3c2)cc1N(S(C)(=O)=O)S(C)(=O)=O", "growth": "86.8%"},
      {"compound": "CC(Br)C(O)c1cc2c(cc1Br)OCO2", "note": "(stereo not drawn)", "growth": "101%"},
      {"compound": "O=S(=O)(NCCCNc1cc(-c2cn(-c3ccccc3)nc2-c2cccc(O)c2)ccn1)c1ccc(Br)cc1", "growth": "12.2%"},
      {"compound": "COc1ccc2c(c1)NC(=O)CN2c1nc(C)nc2ccccc12", "growth": "37.2%"},
      {"compound": "NC(=O)c1c(NC(=O)c2ccc3c(c2)OCO3)sc2c1CCC(=O)C2", "growth": "-33.3% (active)"}
    ]}
  ]
}
